Shiga toxin inh – inhibitors of Shiga toxin in Vero cells; inhibition, % at 38.7 µM; hit rate 9.2% among 290,000; Vero cells, Shiga toxin protein synthesis inhibition reporter; in the data active = inhibition mostly above about 28%, no sharp cut-off; inactive = mostly below about 43%; also: 0% is about no effect
LASV entry inh – Lassa virus entry inhibition; hit rate 1.2% among 300,000; AID 540256; Potency, µM (series often up to 37.9 µM), without a hit: at the top dose activity change, negative = inhibition, hits mostly inhibitors; Lassa virus pseudotype entry inhibition, cell reporter; calls by dose curve; tested in HEK293 cells; also: potency is read from the fitted curve at half-maximal effect; % is scaled to controls: 0 for no effect and ±100 for the full control effect; nearly all actives have a fitted effect of over 50% in size
MARV entry inh – Marburg virus entry inhibition; hit rate 1.8% among 300,000; Marburg virus pseudotyped entry inhibition, cell reporter; Potency, µM (highest dose often 37.8 µM), inactives show at the highest dose activity change, negative = inhibition, actives largely listed as inhibitors; calls by dose curve; tested in HEK293 cells; also: potency is read from the fitted curve at half-maximal effect; % is scaled to controls: 0 for no effect and ±100 for the full control effect
CHX counter – counter-screen for Shiga toxin inhibitors: cycloheximide protein synthesis inhibition; hit rate 12% among 300,000; max response, %; cell reporter, cycloheximide protein synthesis inhibition counterscreen; in the data active = max response mostly above about 13%, no sharp cut-off; inactive = mostly below about 14%; also: read at 38.3 µM for the half of the compounds with a filed dose; 0% is about no effect
* hit, by the source's call; ? = inconclusive; . = not tested or not shown; + = active, no number; [ ] = remark or other dose. Shown are actives, neighbours in structure and some others; about 12% of the full set was active somewhere.

SMILES	Shiga toxin inh	LASV entry inh	MARV entry inh	CHX counter
N#Cc1cn(-c2ccccc2)nc1-c1ccc2c(c1)OCCO2	64*	?	-28%	24*
C=CCOC(=O)/C(=C/c1cccnc1)NC(=O)c1ccccc1	-7	.	.	4
C/C(=N\NC(=O)c1ccc(-c2ccccc2)cc1)c1cccc(N)c1	21	?	11%[46.1 µM]	10
COc1cc(-c2cc(C(=O)Nc3cccc(C(C)=O)c3)c3ccccc3n2)cc(OC)c1OC	6	?	?	18*
Cc1ccc(NC(=S)N2CCCC2)cc1	77*	.	.	27*
CCCS(=O)(=O)Nc1cccc(-c2nc3cccnc3s2)c1	57*	-23%[46.1 µM]	?	28*
Cc1ccc2nc(N/N=C/c3ccccc3C#N)nc(-c3ccccc3)c2c1	38	?	13µM*	4
O=C(CN1CCN(C(=O)c2ccco2)CC1)Nc1ccc2c(c1)OCCO2	91*	4%	5%	27*
O=C(NC1CCCCC1)c1ccc(-n2cnnn2)cc1	-7	.	.	-3
C=CCn1c(C)cc(C(=O)COC(=O)c2ccc3c(c2)NC(=O)CS3)c1C	39*	?	11µM*	18*
O=C(N=C1SCC(=O)N1c1ccccc1Cl)c1ccccc1	73*	6%	1%[46.1 µM]	35*
CNc1nc(C)cc(C)c1S(=O)(=O)c1ccc(C)cc1	-3	-3%	?	-1
CC(=O)/C=C/n1c(=S)oc2ccccc21	35	?	13µM*	32*
O=C(N/N=C\c1cn[nH]c1-c1ccccc1)c1cccs1	+	18%	7%	40*
c1ccc2[nH]c(SCc3ccc(-c4nnco4)cc3)nc2c1	89*	?	?	18*
C[C@H]1COC(=O)[C@H](Cc2ccccc2)NC(=O)[C@@H](C)COC(=O)[C@H](Cc2ccccc2)NC1=O	.	.	-12%[14.2 µM]	.
Cn1ccnc1C(=O)Cc1ccc([N+](=O)[O-])cc1	.	3%	13%[46.1 µM]	.
Fc1ccc(Nc2nc(-c3ccncc3)cs2)cc1	80*	12%	-61%	39*
COCCCn1c(=N)c(C(=O)NCc2cccnc2)cc2c(=O)n3cccc(C)c3nc21	.	11%[46.1 µM]	7%[46.1 µM]	.
O=C(NNc1ncnc2c1cnn2-c1cccc(Cl)c1)c1ccco1	23	.	.	9
CC(=O)NC(c1cccc([N+](=O)[O-])c1)c1ccc2cccnc2c1O (stereo not given)	2	?	?	-1
CC(=O)c1cccc(NC(=O)CCOc2ccccc2)c1	51*	-1%	?	25*
COc1ccc2cc(C#N)c(N3CCOCC3)nc2c1	-3	?	-18%	-2
O=C(/C=C/c1ccccc1Cl)c1cccnc1	3	?	?	5
O=C(CCN1C(=O)c2ccc([N+](=O)[O-])cc2C1=O)Nc1ccccc1C(=O)O	-4	-12%	9%	-1
SMILES	Shiga toxin inh	LASV entry inh	MARV entry inh	CHX counter
COc1ccc(-c2noc(N3CCC(C(=O)N(C)c4ccccc4)CC3)n2)cc1	13	.	.	8.2*
Cn1ccnc1SCC(=O)Nc1sccc1C#N	14	1%	21%	11*
CCOc1ccc(/C=C/C(=O)Nc2ccc(OC)cc2[N+](=O)[O-])cc1	21	0%	-3%	7
C(=N\Nc1nccc(-c2cccnc2)n1)/c1ccccc1	89*	.	.	56*
Cc1ccc(/C=N/Nc2ncnc3nc[nH]c23)cc1	147*	.	1%	38*
COc1ccc(-n2ncc3c(Nc4cccc(C)c4)ncnc32)cc1	109*	16%	2%	15*
Cc1ccccc1-n1nc2c(c1NC(=O)c1cc3ccccc3o1)CS(=O)(=O)C2	.	0%	-12%	.
Cc1cc(C)cc(-n2c(O)c(C=Nc3ccc(N4CCOCC4)cc3)c(=O)[nH]c2=S)c1	-7	0%	6%	-1
CS(=O)(=O)Oc1ccc2c(c1)O/C(=C\C=C\c1ccccc1)C2=O	36*	?	-14%[46.1 µM]	15*
COc1ccccc1-c1noc(CCC(=O)Nc2ccccc2Cl)n1	-10	11%	0%	19*
C/C(=N\Nc1nc(C)cc(-c2ccccc2)n1)c1ccc(O)cc1	26*	.	.	21*
CN(/N=C/c1cccnc1)c1cnc2ccccc2n1	64*	?	1%	47*
COc1ccc(/C=N/Nc2nc(-c3cccnc3)nc3ccccc23)cc1OC	62*	-24%[46.1 µM]	?	31*
CC(Sc1cccc[n+]1[O-])C(=O)Nc1cccc([N+](=O)[O-])c1 (stereo not given)	19	?	3%[46.1 µM]	16*
C[C@H](NC(=O)c1ccco1)C(=O)NCCc1ccc(S(N)(=O)=O)cc1	-11	.	.	2
O=C1C(=O)N(c2nccs2)C(c2ccccc2)/C1=C(\O)c1ccc2c(c1)OCCO2 (stereo not given)	22	.	.	15
O=C(CSc1nc(=O)[nH]c2c1CCCC2)NCc1ccccc1	.	12%[46.1 µM]	.	.
Cc1ccc(CN=c2c([N+](=O)[O-])nn(-c3cccc(C)c3)n2O)cc1	26	.	.	25*
CC(=O)Nc1c(-c2ccccc2)nc2ncccn12	-11	.	.	-4
Cc1ccc(C(=O)Nc2ccccc2C(=O)N2CCOCC2)cc1[N+](=O)[O-]	-4	-2%	31%	5
CN(C(=O)C1CCOC1)c1nnc(-c2cnccn2)s1 (stereo not given)	19	21%	0%[46.1 µM]	16*
Cc1ccc(NC(=O)C2CCN(C(=O)[C@@H]3Cc4ccccc4CN3)CC2)cc1	63*	.	.	24*
CCCNC(=O)OC[C@H]1O[C@H](CCON=C2C[C@@H](O)[C@@H](O)[C@@H]3[C@H]4C(=O)N(CC)C(=O)[C@@H]4CC[C@H]23)C=C[C@H]1Oc1ccc(OC)cc1	.	.	0%[14.2 µM]	.
CC1=C(/C=C/C(C)=N\NC(=O)c2ccncc2)C(C)(C)CCC1	-11	?	?	13*
Cc1ccc(C)c(C(=O)OCC(=O)N(C)c2ccccc2)c1	8	?	-17%[46.1 µM]	10
SMILES	Shiga toxin inh	LASV entry inh	MARV entry inh	CHX counter
O=C(NCCCn1ccnc1)c1ccc(NS(=O)(=O)c2ccc(Cl)c(Cl)c2)cc1	.	-30%	?	.
CCOc1ccc(/C=N/NC(=O)c2cc(-c3cccn3C)n[nH]2)cc1	-13	?	-27%[46.1 µM]	-7
O=C(COc1ccccc1Cl)Nc1nc(-c2ccc(F)cc2)ns1	.	-2%[46.1 µM]	9%[46.1 µM]	.
Cc1noc(C)c1COc1cccc(C(=O)Nc2ccc(OCc3ccccc3)cc2)c1	27	?	-1%[46.1 µM]	12*
CN1CCN(C(=S)NC(CC(=O)c2ccccc2)c2ccccc2)CC1 (stereo not given)	-9	?	?	-3
Cc1cc(C)c(C#N)c(SCc2ccc(F)cc2)n1	7	.	.	-3
O=C(O)COn1c(-c2ccccc2)nc2ccc([N+](=O)[O-])cc21	49*	13%[46.1 µM]	20%[46.1 µM]	25*
CNc1nn(-c2cccc(Cl)c2)nc1N	90*	-1%	?	47*
Cc1ccc(Nc2nc(-c3cccs3)cs2)nc1	53	.	.	31*
COc1ccc(C(=O)NC(=S)N(C)C2CCCCC2)cc1	50*	.	.	36*
CC(C)CC(=O)C1=C(O)C(=O)N(Cc2ccccc2)C1c1ccccc1 (stereo not given)	.	.	.	1
Cc1nn2c(=O)cc(COC(=O)c3ccc(S(=O)(=O)N4CCCCC4)cc3)nc2s1	-7	-3%	12%	-2

Source: PubChem BioAssay (National Center for Advancing Translational Sciences (NCATS))
